This passage reports binding signal results from PMC7862700, “An all-to-all approach to the identification of sequence-specific readers for epigenetic DNA modifications on cytosine”.

Holding throughout (test): DAPPL (digital affinity profiling via proximity ligation, sequencing); 10 mM Tris-HCl pH 7.5, 50 mM NaCl, 1 mM DTT, 4% glycerol, room temperature, 30 min; GST-TFs on glutathione beads, 16-mer random dsDNA library, 0.1% formaldehyde crosslink after washing; high values mean tight binding
Common to all, as to conditions: protein: recombinant; tags: N-terminal GST; dsDNA, one strand shown

One assay concerns the target T1, GABPA (Homo sapiens, UniProt Q06546 1-454).
T1 sequence: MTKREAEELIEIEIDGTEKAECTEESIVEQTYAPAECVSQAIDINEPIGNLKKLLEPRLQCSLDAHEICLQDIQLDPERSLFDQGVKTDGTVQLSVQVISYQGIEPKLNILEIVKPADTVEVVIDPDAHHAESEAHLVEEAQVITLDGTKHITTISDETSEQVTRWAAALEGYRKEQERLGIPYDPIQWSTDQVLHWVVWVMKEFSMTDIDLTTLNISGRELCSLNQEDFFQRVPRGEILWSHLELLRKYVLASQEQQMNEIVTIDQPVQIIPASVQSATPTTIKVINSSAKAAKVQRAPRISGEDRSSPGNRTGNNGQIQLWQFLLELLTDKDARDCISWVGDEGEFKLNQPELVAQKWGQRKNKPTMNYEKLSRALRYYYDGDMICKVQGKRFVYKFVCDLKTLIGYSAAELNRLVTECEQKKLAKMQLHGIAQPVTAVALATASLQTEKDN
Put shortly: (§1)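 Binding signal is given per hexamer as its read frequency for a factor divided by its frequency in the tag-only sample. GST-fused human transcription factors were expressed in yeast, captured on glutathione beads, barcoded with DNA and pooled with that sample, then incubated with 200 nmole of a 16-mer random double-stranded DNA library in Tris/NaCl/DTT/glycerol buffer for 30 min at room temperature. The pools were then washed, crosslinked, proximity-ligated, amplified by PCR and sequenced on an Illumina NextSeq500.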

A further assay concerns the target ELF1 (Homo sapiens, UniProt P32519 1-619). An outline of the steps: as §1
For the next assay, the target named is SPI1 (Homo sapiens, UniProt P17947 1-270). An outline of the steps:
as §1

In another assay the target is T2, SPIC (Homo sapiens, UniProt Q8N5J4 1-248).
T2 sequence: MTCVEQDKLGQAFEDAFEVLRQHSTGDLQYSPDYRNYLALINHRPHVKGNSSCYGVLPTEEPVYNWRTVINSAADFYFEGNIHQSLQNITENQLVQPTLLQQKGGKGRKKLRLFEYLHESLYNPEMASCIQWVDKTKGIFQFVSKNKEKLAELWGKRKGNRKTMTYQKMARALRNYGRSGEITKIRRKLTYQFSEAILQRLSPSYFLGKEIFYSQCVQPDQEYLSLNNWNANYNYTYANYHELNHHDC
An outline of the steps: as §1

In a further assay the target is ELF4 (Homo sapiens, UniProt Q99607 1-663). An outline of the steps: as §1
The target of the next assay is T3, ELF3 (Homo sapiens, UniProt P78545 1-371).
T3 sequence: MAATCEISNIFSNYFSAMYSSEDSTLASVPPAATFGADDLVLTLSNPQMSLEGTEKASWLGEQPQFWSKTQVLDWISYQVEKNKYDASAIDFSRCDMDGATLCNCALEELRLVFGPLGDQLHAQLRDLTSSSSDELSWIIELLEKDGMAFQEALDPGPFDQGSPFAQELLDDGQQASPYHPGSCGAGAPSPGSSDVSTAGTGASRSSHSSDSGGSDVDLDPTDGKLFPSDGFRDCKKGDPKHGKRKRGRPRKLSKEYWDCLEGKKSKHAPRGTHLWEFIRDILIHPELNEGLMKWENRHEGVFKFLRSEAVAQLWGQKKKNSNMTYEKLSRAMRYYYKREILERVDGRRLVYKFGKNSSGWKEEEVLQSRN
Put shortly: as §1

In the next assay the target is ETV1 (Homo sapiens, UniProt P50549 1-477). An outline of the steps:
as §1

A further assay has as its target T4, ETV7 (Homo sapiens, UniProt Q9Y603 1-341).
T4 sequence: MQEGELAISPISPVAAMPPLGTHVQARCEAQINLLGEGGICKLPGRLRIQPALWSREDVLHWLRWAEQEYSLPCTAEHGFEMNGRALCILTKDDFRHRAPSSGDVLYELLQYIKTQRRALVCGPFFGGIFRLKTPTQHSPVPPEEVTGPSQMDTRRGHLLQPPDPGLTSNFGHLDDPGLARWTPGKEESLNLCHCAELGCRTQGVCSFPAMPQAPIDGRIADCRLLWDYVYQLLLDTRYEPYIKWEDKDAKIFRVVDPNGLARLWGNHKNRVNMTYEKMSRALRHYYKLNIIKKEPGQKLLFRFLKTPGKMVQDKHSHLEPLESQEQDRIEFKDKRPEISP
Put shortly: as §1

The target in the next assay is T5, ELF5 (Homo sapiens, UniProt Q9UKW6-2 1-255).
T5 sequence: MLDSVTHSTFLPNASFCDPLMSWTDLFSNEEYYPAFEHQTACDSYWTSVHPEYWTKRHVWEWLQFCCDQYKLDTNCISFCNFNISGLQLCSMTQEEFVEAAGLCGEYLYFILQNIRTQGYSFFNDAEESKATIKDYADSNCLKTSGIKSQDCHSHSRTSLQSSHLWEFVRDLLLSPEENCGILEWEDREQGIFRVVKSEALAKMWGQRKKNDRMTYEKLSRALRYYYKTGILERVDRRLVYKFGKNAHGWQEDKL
Put shortly:
as §1

For the next assay, the target named is T6, ETV3 (Homo sapiens, UniProt P41162-2 1-143).
T6 sequence: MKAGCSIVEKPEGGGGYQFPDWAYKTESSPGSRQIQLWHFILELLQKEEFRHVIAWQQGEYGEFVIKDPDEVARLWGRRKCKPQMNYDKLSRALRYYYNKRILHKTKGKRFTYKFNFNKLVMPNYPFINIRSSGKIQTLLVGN
Put shortly: as §1

The target of a further assay is ETV6 (Homo sapiens, UniProt P41212 1-452). Put shortly:
as §1

Another assay has as its target T7, ERF (Homo sapiens, UniProt P50548 1-548).
T7 sequence: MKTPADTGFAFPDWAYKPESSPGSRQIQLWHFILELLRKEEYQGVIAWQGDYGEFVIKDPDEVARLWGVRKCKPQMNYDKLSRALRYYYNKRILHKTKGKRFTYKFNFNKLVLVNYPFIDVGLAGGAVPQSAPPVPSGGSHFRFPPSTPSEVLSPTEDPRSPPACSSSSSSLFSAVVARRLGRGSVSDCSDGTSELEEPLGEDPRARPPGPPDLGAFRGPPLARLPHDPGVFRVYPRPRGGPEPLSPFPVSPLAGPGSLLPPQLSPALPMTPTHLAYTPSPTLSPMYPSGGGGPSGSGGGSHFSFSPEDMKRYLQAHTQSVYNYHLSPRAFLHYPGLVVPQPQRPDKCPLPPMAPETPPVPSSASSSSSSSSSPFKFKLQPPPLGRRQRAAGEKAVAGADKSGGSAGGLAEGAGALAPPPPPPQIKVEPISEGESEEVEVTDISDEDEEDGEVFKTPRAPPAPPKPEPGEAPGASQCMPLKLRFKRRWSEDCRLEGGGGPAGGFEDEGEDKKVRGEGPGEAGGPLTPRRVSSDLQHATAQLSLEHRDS
An outline of the steps:
as §1

The target of a further assay is T8, ELK4 (Homo sapiens, UniProt P28324-2 1-405).
T8 sequence: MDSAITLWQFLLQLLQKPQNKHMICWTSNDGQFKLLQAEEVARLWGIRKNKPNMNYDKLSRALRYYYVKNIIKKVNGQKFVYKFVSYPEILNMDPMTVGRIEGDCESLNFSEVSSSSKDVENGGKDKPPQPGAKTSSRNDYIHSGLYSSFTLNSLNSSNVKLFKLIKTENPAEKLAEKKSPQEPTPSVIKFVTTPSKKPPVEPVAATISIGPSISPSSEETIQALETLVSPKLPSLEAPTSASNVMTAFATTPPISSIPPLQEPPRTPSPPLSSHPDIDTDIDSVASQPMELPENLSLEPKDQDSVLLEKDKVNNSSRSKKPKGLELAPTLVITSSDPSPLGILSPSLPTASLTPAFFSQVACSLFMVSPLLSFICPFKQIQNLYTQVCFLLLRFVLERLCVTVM
Put shortly:
as §1

Sequence of ELF4 (Q99607 whole entry): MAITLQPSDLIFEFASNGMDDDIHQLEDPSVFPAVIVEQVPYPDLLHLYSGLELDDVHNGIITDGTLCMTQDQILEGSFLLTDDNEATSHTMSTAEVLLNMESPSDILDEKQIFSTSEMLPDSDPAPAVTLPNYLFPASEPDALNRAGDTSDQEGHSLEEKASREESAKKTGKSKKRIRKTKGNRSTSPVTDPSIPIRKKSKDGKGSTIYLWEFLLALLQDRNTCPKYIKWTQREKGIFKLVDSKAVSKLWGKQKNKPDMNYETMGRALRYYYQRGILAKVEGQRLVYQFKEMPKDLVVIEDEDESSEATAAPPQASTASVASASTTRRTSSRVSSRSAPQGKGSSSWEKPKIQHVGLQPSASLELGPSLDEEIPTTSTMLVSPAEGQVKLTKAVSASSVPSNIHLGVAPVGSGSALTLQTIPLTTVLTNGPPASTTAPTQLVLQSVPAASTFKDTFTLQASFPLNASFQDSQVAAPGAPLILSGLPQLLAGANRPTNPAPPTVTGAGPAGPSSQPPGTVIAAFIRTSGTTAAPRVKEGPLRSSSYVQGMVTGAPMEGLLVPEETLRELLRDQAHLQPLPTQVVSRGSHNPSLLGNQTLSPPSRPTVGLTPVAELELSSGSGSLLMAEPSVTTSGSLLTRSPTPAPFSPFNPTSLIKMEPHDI
Sequence of ELF1 (P32519 whole entry): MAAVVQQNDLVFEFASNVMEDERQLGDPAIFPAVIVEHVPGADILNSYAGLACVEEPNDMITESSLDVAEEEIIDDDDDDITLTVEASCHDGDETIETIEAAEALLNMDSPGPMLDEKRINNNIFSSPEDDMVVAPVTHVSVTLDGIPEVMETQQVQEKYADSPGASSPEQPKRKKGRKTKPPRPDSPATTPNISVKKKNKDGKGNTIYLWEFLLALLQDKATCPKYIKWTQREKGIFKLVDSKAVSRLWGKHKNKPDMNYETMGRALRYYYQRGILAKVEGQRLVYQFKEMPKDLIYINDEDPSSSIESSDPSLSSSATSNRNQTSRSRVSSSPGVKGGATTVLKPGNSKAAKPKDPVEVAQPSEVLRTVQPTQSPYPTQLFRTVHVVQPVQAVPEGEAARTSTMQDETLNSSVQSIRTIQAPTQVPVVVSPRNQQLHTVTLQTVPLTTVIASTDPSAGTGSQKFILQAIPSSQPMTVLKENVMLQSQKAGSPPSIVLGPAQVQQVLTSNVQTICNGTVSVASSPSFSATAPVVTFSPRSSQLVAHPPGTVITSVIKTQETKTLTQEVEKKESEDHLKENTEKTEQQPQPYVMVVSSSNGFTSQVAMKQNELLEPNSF
Sequence of ETV1 (P50549 whole entry): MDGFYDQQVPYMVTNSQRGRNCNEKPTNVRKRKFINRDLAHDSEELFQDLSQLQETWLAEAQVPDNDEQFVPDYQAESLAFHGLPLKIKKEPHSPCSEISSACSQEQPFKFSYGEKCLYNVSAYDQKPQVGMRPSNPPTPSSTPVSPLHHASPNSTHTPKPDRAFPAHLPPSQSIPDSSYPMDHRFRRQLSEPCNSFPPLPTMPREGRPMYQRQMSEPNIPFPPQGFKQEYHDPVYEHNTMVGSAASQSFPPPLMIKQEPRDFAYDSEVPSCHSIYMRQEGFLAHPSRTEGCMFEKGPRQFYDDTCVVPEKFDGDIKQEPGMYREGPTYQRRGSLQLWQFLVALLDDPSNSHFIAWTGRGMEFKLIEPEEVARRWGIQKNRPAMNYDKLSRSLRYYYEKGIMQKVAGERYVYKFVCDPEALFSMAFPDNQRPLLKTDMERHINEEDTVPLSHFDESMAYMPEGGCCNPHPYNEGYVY
Sequence of ETV6 (P41212 whole entry): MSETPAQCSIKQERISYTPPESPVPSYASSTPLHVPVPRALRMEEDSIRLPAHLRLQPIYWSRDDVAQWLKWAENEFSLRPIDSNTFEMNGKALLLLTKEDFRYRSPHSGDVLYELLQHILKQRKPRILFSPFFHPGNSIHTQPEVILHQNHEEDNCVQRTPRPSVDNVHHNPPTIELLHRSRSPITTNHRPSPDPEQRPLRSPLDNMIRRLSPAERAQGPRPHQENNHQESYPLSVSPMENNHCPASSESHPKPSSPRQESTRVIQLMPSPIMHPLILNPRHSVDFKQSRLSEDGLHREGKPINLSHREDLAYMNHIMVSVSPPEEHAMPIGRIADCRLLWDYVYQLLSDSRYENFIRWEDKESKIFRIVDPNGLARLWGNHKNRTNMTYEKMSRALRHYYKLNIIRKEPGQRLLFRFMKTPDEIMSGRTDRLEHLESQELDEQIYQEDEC

Turning to AACGCG, the binding signal is 1.04 fold enrichment (6-mer frequency, TF over GST control) in the assay with GABPA; 1.05 fold enrichment (6-mer frequency, TF over GST control) with ELF1; 1.05 fold enrichment (6-mer frequency, TF over GST control) in the assay with SPI1; 1.1 fold enrichment (6-mer frequency, TF over GST control) with SPIC; 1.01 fold enrichment (6-mer frequency, TF over GST control) in the assay with ELF4; 1.02 fold enrichment (6-mer frequency, TF over GST control) with ELF3. In addition, the binding signal with ETV1 was 1.04 fold enrichment (6-mer frequency, TF over GST control); in the assay with ETV7 it was 1.02 fold enrichment (6-mer frequency, TF over GST control); with ELF5 it was 1.03 fold enrichment (6-mer frequency, TF over GST control); with ETV3 it was 1.1 fold enrichment (6-mer frequency, TF over GST control); with ETV6, 1.01 fold enrichment (6-mer frequency, TF over GST control).
On to CTGTGG, for which the binding signal with SPIC is 1.1 fold enrichment (6-mer frequency, TF over GST control).
As for ATTGTG, the binding signal in the assay with SPIC is 1.07 fold enrichment (6-mer frequency, TF over GST control); with ELF4 it was 1 fold enrichment (6-mer frequency, TF over GST control); with ERF, 1.06 fold enrichment (6-mer frequency, TF over GST control).
In the case of TGTCAG, the binding signal with SPIC is 1 fold enrichment (6-mer frequency, TF over GST control); with ELK4, 1.02 fold enrichment (6-mer frequency, TF over GST control).
For GGGCAT, in the assay with SPIC, the binding signal is 1 fold enrichment (6-mer frequency, TF over GST control).
